Several values for one entry are separate records, joined by “and”; a condition that tells them apart may be missing. Equal values may be shown once. Inconclusive results are not listed. Where a structure was tested more than once in an assay, its records may differ in their call. Activity calls are given as the source filed them. The call rests on the fitted dose curve; in most records, active means well fitted cell-killing curve with a large enough effect; inconclusive means small, poorly fitted or top-dose-only effect, or effect the other way; inactive means no such curve, though single readings can be large or run the other way.
Test: Viability qHTS for spleen associated tyrosine kinase inhibitor (SYKi) naive MV4-11 cells (AID 1963823); further: nearly all actives have a fitted effect of over 40% in size
Conditions: MV4-11 AML viability, CellTiter-Glo luminescence, 72 h; series mostly up to 45 µM
Text: Department of Medicine, Hematology/Oncology
University Hospital Frankfurt, Germany.
Trials have shown promising clinical activity of the selective SYK inhibitor entospletinib in patients with high expressing HOXA9/MEIS1 acute leukemias. As the development of resistance mechanisms is a common problem in the use of targeted drugs, we performed a chemical library screen to identify drug sensitivities in SYK inhibitor resistant AML cells. […] Glucocorticoids are potent immunosuppressants which work in part by inhibiting the transcription of cytokine genes.
Described herein is a viability screen to look for activity in the SYK inhibitor naive cell line against four NCATS compound libraries (MIPE 5.0, NPC, NPACT, and Kinase) totaling 11372 compounds. Active hits were reacquired for confirmation and further secondary assay testing.
SEQUENCE No. (e.g., 1, 2, 3, etc.); […] (e.g., Cells, Incubation, Reagent, etc.); VALUE; DESCRIPTION.
1; Media; 2uL; white, solid-bottom Corning assay plate.
2; Compounds; 23nL; Echo acoustic dispenser.
3; Cell; 5uL; 500 cells per well.
4: Incubation; 72hr; 37 C, 5% CO2, 95% humidity.
5; Reagent; 3uL; CellTiter-Glo reagent (Promega).
6; Incubation; 10min; room temperature.
7; Detection; Luminescence; ViewLux plate reader (PerkinElmer).
NOTES (numbers refer to Sequence numbers above
1. Quantitative high-throughput screening (qHTS) of small molecule compounds was conducted on naive SYKi MV4-11 cell line.
2. Twenty-three nanoliter of small molecule compounds were added to each assay plates using the Echo acoustic dispenser (Beckman Coulter).
3. Cells were seeded into the assay plates at a final density of 500 cells in 5uL of media per well using the Multi-drop Combi dispenser.
4. Plates were covered with stainless steel gasketed lids and incubated for 72 hours at standard cell culture conditions.
5. Viability was assessed by adding 3uL of CellTiter-Glo detection reagent (Promega).
6. Plates were covered with gasket lids and incubated for 10 minutes at room temperature.
7. Luminescence was measured on a ViewLux plate reader (PerkinElmer).
Potency means the concentration at half of the fitted maximal effect.

SMILES | Potency | viability (% of control)
CC(=O)OC/C(=C/C(=O)O)CC[C@@H]1C(C)=CC(=O)[C@@H]2C(C)(C)CCC[C@@]12C | inactive | –
COc1cc(Cc2cnc(N)nc2N)cc(OC)c1OC | inactive | –
CC(/C=C/[C@]1(O)[C@@]2(C)CO[C@@]1(C)C[C@@H](O)C2)=C\C(=O)O[C@@H]1O[C@H](CO)[C@@H](O)[C@H](O)[C@H]1O | inactive | –
CC1(CO)CC2C(O)C3=C(CC(C)(O)C2C1)C(=O)OC3 (stereo not given) | inactive | –
CCCc1nc2c(C)cc(-c3nc4ccccc4n3C)cc2n1Cc1ccc(-c2ccccc2C(=O)O)cc1 | 750 nM (active) and inactive | –
C/C(=C\CCC(C)(C)O)CCO[C@@H]1O[C@H](CO[C@@H]2O[C@@H](C)[C@H](O)[C@@H](O)[C@H]2O)[C@@H](O)[C@H](O)[C@H]1O | inactive | –
COc1c2occc2c(OC)c2c(=O)cc(C)oc12 | inactive | –
CCC[C@H](N[C@@H](C)C(=O)N1[C@@H]2CCCC[C@H]2C[C@H]1C(=O)O)C(=O)OCC | inactive | –
CC1=CCC(C(C)(C)O[C@@H]2O[C@H](CO[C@@H]3O[C@@H](C)[C@H](O)[C@@H](O)[C@H]3O)[C@@H](O)[C@H](O)[C@H]2O)CC1 (stereo not given in full) | inactive | –
COCCCOc1cc(C[C@@H](C[C@H](N)[C@@H](O)C[C@H](C(=O)NCC(C)(C)C(N)=O)C(C)C)C(C)C)ccc1OC | inactive | –
OCCN1CCN(CCCN2c3ccccc3Sc3ccc(C(F)(F)F)cc32)CC1 | 16.8 µM (active) and 5.25 µM (active) | –
C[C@H]1O[C@@H](n2cc(F)c(=O)[nH]c2=O)[C@H](O)[C@@H]1O | 3.76 µM (active) and 2.35 µM (active) | –
C=C1C(=O)O[C@@H]2[C@H]3C(C)=CC(=O)C3=C(C)[C@@H](OC(=O)/C(C)=C\C)[C@H](O)[C@@H]12 | 3.21 µM (active) | –
CN(C)C(=O)NC1(c2ccccc2)CCN(CCC[C@]2(c3ccc(Cl)c(Cl)c3)CCCN(C(=O)c3ccccc3)C2)CC1 | 2.59 µM (active) | –
CC1=CC2/C=C(\C)CCC(O)C/C=C/C(=O)OC23C(=O)NC(CC(C)C)C3C1C (stereo not given) | 8.93 µM (active) | –
NS(=O)(=O)c1cc2c(cc1Cl)NC=NS2(=O)=O | inactive | –
Cc1ccc(NC(=O)Nc2nnc(Sc3ncnc4cc(OCCCN5CCOCC5)ccc34)s2)cc1 | 0.0148 µM (active) | –
CC(C)=CCCC1(C)/C=C/C(OC(=O)C=C(C)C)C(C)(O)/C=C/C(=O)/C(CO)=C\C1 (stereo not given) | 1.59 µM (active) | –
O=C(c1ccc(F)cc1)N1CCC[C@H](c2nc(-c3ccc(F)cc3)no2)C1 | 20.9 µM (active) | –
CN(C)CCNC(=O)c1cccn2c(=O)c3cc4ccccc4cc3nc12 | 0.299 µM (active) | –

SMILES | Potency | viability (% of control)
COc1cc(N2CCC(N)CC2)ccc1Nc1ncc(Cl)c(-c2c[nH]c3ccccc23)n1 | 0.0166 µM (active) | –
Cc1cc(Nc2nn(-c3ccccc3)c(=O)c3ccccc23)n[nH]1 | 0.146 µM (active) | –
C/C=C1/CC2C(=O)Nc3cc(O)c(OC)cc3C(=O)N2C1 (stereo not given) | 16.1 µM (active) | –
COc1cc2c(cc1OC)-c1cc(=Nc3c(C)cc(C)cc3C)n(C)c(=O)n1CC2 | 9.44 µM (active) | –
C/C=C(\C)C(=O)O[C@@H](C)[C@H]1CC[C@]2(O)C3CCC4C[C@@H](OC5CC(OC)C(OC6CC(OC)C(OC7CC(OC)C(OC8OC(C)C(OC9OC(CO)C(O)C(O)C9O)C(OC)C8O)C(C)O7)C(C)O6)C(C)O5)CC[C@]4(C)C3[C@H](O)[C@@H](O)[C@]12C (stereo not given in full) | – | 34.7% [at 9.25 µM] (inactive)
CC(C)(O)/C=C/CC(C)(O)C1C(O)CC2(C)C3CCC4C(C)(C)C(=O)CCC4(C)C3CCC12C (stereo not given) | inactive | –
CC(=O)OC[C@]12[C@H](OC(C)=O)[C@H](OC(=O)c3ccccc3)[C@@H]3[C@@H](OC(C)=O)[C@]1(OC3(C)C)[C@H](C)C[C@H](OC(=O)c1ccccc1)[C@@H]2OC(=O)c1ccccc1 | inactive | –
COc1ccc(CCO[C@@H]2CCCC[C@H]2N2CC[C@@H](O)C2)cc1OC | inactive | –
CNCCn1c(=O)c2cc(OC)c(OC)cc2c2cnc3cc4c(cc3c21)OCO4 | 0.0152 µM (active) | –
CC(C)(O)c1ccc2c(c1)C(O)CC1C(C)(C(=O)O)CCCC21C (stereo not given) | inactive | –
NCCNCCNCCNCCN | – | 121% [at 9.25 µM] (inactive)
N#Cc1cnc2c(Cl)cc(NCc3cn(CCN4CCCCCC4)nn3)cc2c1Nc1ccc(F)c(Cl)c1 | 9.2 µM (active) | –
N#CC1(c2ccc(NC(=O)c3cccnc3NCc3ccncc3)cc2)CCCC1 | 2.31 µM (active) | –
O=C(/C=C/c1ccc(O)cc1)OC[C@H]1O[C@H](O[C@@]2(CO)O[C@@H](CO)[C@H](O)[C@H]2O)[C@H](O)[C@@H](O)[C@@H]1O | inactive | –
CC(C)CCNC(=O)c1ccc2c(c1)nc(Nc1n[nH]c3ccc(-c4ccccc4OC(F)(F)F)cc13)n2C1CCC(O)CC1 (stereo not given) | 16.4 µM (active) | –
CC1=C[C@H](O)[C@H]2C(C)(C)CCC[C@]2(C)[C@@]1(O)CO | inactive | –
CCN1/C(=C/C(C)=O)Sc2ccc(OC(C)=O)cc21 | 7.31 µM (active) | –
COC1OC(O)C2(CCC3(O2)C(C)CC2OC(=O)C4(C)CCCC3(C)C24)C1O (stereo not given) | inactive | –
CC(C)NNC(=O)c1ccncc1 | inactive | –
CCC(O)C(C)C1CCC(C(C)C(=O)O)O1 (stereo not given) | inactive | –

Source: PubChem BioAssay (NCATS)
